tested on: DDR2; details: concentration: 1 μM, replicates: in singlicate; n = 1
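Also: KINOMEscan kinase panel screen.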

Going from `c1ccc(-c2ccc3c(-c4ccnc(Nc5ccc6c(c5)OCCO6)n4)cnn3n2)cc1` [GW818941] to `FC(F)(F)c1cc(Nc2nccc(-c3c(-c4ccc(Cl)cc4)nn4ncccc34)n2)ccc1Cl` [GW829351], the “%Inh” value rises from 26% to 30%.

Compared with `CCCc1ccc(S(=O)(=O)NC2CCN(c3ccnc(Nc4ccc(OC)cc4)n3)C2)cc1` (stereo not shown) [GSK1379737], `O=C(Nc1ccccc1F)NC1CCN(c2ccnc(Nc3ccc(F)cc3)n2)C1` (stereo not shown) [GSK1379722] is lower in “%Inh” value: 34% for the first, 11% for the second.

Compared with `Clc1cccc(-c2nc(Nc3ccncc3)c3ccccc3n2)c1` [GW873004], `Cc1cccc(-c2nc(Nc3ccc4[nH]nnc4c3)c3ccccc3n2)n1` [GW867587] is higher in “%Inh” value: 32% for the first, 37% for the second.

Going from `Cc1ccc(O)cc1Nc1cc(C(F)(F)F)nc2ccc(-c3ccncc3)cc12` [GW630823] to `Cl.Cn1ccc(-c2cccc(Nc3ccnc4cc(-c5nccs5)ccc34)c2)n1` [GW525701], the “%Inh” value rises from 0% to 33%.

Going from `COc1cc2ncnc(Nc3ccc(OCc4ccccc4Br)c(Cl)c3)c2cc1OC.Cl` [GI261590] to `Fc1cccc(COc2ccc(Nc3ncnc4cc[nH]c34)cc2Cl)c1`, the “%Inh” value falls from 18% to 0%.

First: Clc1ccc(-c2cc(-c3c[nH]nc3-c3ccccn3)ccn2)cc1 [GW681251]
Second: Nc1nc(-c2cccnc2)c(-c2ccnc3ccccc23)s1 [GW684083]
The “%Inh” value of the first is lower: 7% for the first, 43% for the second.

Compared with `CC(C)(C)OC(=O)NC1CCCN(c2cc(-c3ccc4c(N)n[nH]c4c3)nc(N)n2)C1` (stereo not shown) [GSK2286096], `C[C@H]1CC[C@@H](C(=O)Nc2ccccc2)CN1c1cc(-c2ccc3c(N)n[nH]c3c2)nc(N)n1` [GSK2283293] is higher in “%Inh” value: 0% for the first, 5% for the second.

First: O=C(Nc1ccccc1)Nc1ccc(Oc2ccc3nccn3n2)cc1
Second: COc1ccc(NC(=O)Nc2ccc(C)c(-c3ccc(C(=O)Nc4ccncc4)cc3)c2)cc1 [GSK1398475]
The “%Inh” value of the first is higher: 100% for the first, 44% for the second.

`CNc1nccc(-c2c(-c3ccc(F)cc3)ncn2CCCN2CCOCC2)n1` [SB-222516] and `CN1CCC(n2cnc(-c3ccc(F)cc3)c2-c2ccnc(NC3CCNCC3)n2)CC1` [SB-229482] are the same in “%Inh” value: 0% for the first, 0% for the second.

Compared with `Fc1cccc(COc2ccc(Nc3ncnc4sc(-c5ccc[nH]5)cc34)cc2Cl)c1` [GW707818], `CS(=O)(=O)CCNCc1nc(-c2ccc3ncnc(Nc4ccc(OCc5cccc(F)c5)c(Cl)c4)c3c2)cs1.Cl` [GW583340] is lower in “%Inh” value: 21% for the first, 20% for the second.

Going from `Cl.Cl.c1ccc(-c2cc3ccncc3cc2OC2CCNCC2)cc1` [GSK1122999] to `Nc1n[nH]c2nnc(-c3ccccc3)cc12` [SB-517389], the “%Inh” value rises from 0% to 7%.

Going from `COC(=O)c1cccc(NC(=O)NCCNc2ccnc(Nc3ccc(F)cc3)n2)c1` [GSK1379883] to `Cc1ccc(C)c(NC(=O)NCCNc2ccnc(Nc3ccc(F)cc3)n2)c1` [GSK1379878], the “%Inh” value falls from 17% to 15%.

Going from `CN1c2ccc(-c3ccc(C(=O)NCCO)cc3)cc2-c2[nH]ncc2S1(=O)=O` to `Cn1cc(-c2ccc3c(c2)CCN3C(=O)Cc2cccc(C(F)(F)F)c2)c2c(N)ncnc21` [GSK2606414], the “%Inh” value rises from 0% to 74%.

Going from `CC(C)(C)c1ccc(-n2cnc3c(N)ncnc32)cc1` [SKF-97263] to `CCC(CC)(CC)n1cnc2c(N)ncnc21` [SKF-97620], the “%Inh” value rises from 13% to 24%.

First: CSc1ccc(NC2=C(c3ccccc3Cl)C(=O)NC2=O)cc1 [SB-342411]
Second: COc1ccc(-c2oc3ncnc(N)c3c2-c2ccc(OC)cc2)cc1 [SB-589132]
The “%Inh” value of the first is lower: 0% for the first, 70% for the second.

First: O=C(CCO)NCCn1ccc2ncnc(Nc3ccc(Oc4cccc(C(F)(F)F)c4)c(Cl)c3)c21
Second: Cc1cc(N2CCC(NS(=O)(=O)c3ccc(F)cc3)CC2)nc(Nc2cccc(C#N)c2)n1.O=C(O)C(F)(F)F [GSK1653537]
The “%Inh” value of the first is lower: 0% for the first, 7% for the second.

First: CSc1nn2c(=O)cc(N3CCOCC3)nc2n1Cc1cccc(Cl)c1Cl [GSK2347225]
Second: CCc1nc(-c2cccc(N(C)S(=O)(=O)c3ccccc3)c2)c(-c2ccnc(Nc3ccc(N4CCN(C(C)=O)CC4)nc3)n2)s1 [GSK1645895]
The “%Inh” value of the first is lower: 0% for the first, 5% for the second.

With `Nc1nc(-c2ccc3c(N)n[nH]c3c2)cc(N2CCC[C@@H](C(=O)Nc3ccccc3)C2)n1.O=C(O)C(F)(F)F.O=C(O)C(F)(F)F` [GSK2288359] the “%Inh” value was 7%.

tested on: T1, DLK; details: concentration: 1 μM, replicates: in singlicate; n = 1
T1 construct: gene MAP3K12

`c1ccc(-c2ccc3c(-c4ccnc(Nc5ccc6c(c5)OCCO6)n4)cnn3n2)cc1` [GW818941] and `FC(F)(F)c1cc(Nc2nccc(-c3c(-c4ccc(Cl)cc4)nn4ncccc34)n2)ccc1Cl` [GW829351] are the same in “%Inh” value: 0% for the first, 0% for the second.

Compared with `CCCc1ccc(S(=O)(=O)NC2CCN(c3ccnc(Nc4ccc(OC)cc4)n3)C2)cc1` (stereo not shown) [GSK1379737], `O=C(Nc1ccccc1F)NC1CCN(c2ccnc(Nc3ccc(F)cc3)n2)C1` (stereo not shown) [GSK1379722] is lower in “%Inh” value: 28% for the first, 23% for the second.

`Clc1cccc(-c2nc(Nc3ccncc3)c3ccccc3n2)c1` [GW873004] and `Cc1cccc(-c2nc(Nc3ccc4[nH]nnc4c3)c3ccccc3n2)n1` [GW867587] are the same in “%Inh” value: 0% for the first, 0% for the second.

Compared with `Cc1ccc(O)cc1Nc1cc(C(F)(F)F)nc2ccc(-c3ccncc3)cc12` [GW630823], `Cl.Cn1ccc(-c2cccc(Nc3ccnc4cc(-c5nccs5)ccc34)c2)n1` [GW525701] is higher in “%Inh” value: 0% for the first, 37% for the second.

Going from `COc1cc2ncnc(Nc3ccc(OCc4ccccc4Br)c(Cl)c3)c2cc1OC.Cl` [GI261590] to `Fc1cccc(COc2ccc(Nc3ncnc4cc[nH]c34)cc2Cl)c1`, the “%Inh” value falls from 3% to 0%.

First: Clc1ccc(-c2cc(-c3c[nH]nc3-c3ccccn3)ccn2)cc1 [GW681251]
Second: Nc1nc(-c2cccnc2)c(-c2ccnc3ccccc23)s1 [GW684083]
The “%Inh” value of the first is higher: 92.9% for the first, 60% for the second.

Going from `CC(C)(C)OC(=O)NC1CCCN(c2cc(-c3ccc4c(N)n[nH]c4c3)nc(N)n2)C1` (stereo not shown) [GSK2286096] to `C[C@H]1CC[C@@H](C(=O)Nc2ccccc2)CN1c1cc(-c2ccc3c(N)n[nH]c3c2)nc(N)n1` [GSK2283293], the “%Inh” value rises from 2% to 25%.

First: O=C(Nc1ccccc1)Nc1ccc(Oc2ccc3nccn3n2)cc1
Second: COc1ccc(NC(=O)Nc2ccc(C)c(-c3ccc(C(=O)Nc4ccncc4)cc3)c2)cc1 [GSK1398475]
The “%Inh” value of the first is higher: 18% for the first, 0% for the second.

Compared with `CNc1nccc(-c2c(-c3ccc(F)cc3)ncn2CCCN2CCOCC2)n1` [SB-222516], `CN1CCC(n2cnc(-c3ccc(F)cc3)c2-c2ccnc(NC3CCNCC3)n2)CC1` [SB-229482] is lower in “%Inh” value: 1% for the first, 0% for the second.

First: Fc1cccc(COc2ccc(Nc3ncnc4sc(-c5ccc[nH]5)cc34)cc2Cl)c1 [GW707818]
Second: CS(=O)(=O)CCNCc1nc(-c2ccc3ncnc(Nc4ccc(OCc5cccc(F)c5)c(Cl)c4)c3c2)cs1.Cl [GW583340]
The “%Inh” value of the first is higher: 40% for the first, 2% for the second.

First: Cl.Cl.c1ccc(-c2cc3ccncc3cc2OC2CCNCC2)cc1 [GSK1122999]
Second: Nc1n[nH]c2nnc(-c3ccccc3)cc12 [SB-517389]
The “%Inh” value of the first is higher: 31% for the first, 0% for the second.

Compared with `COC(=O)c1cccc(NC(=O)NCCNc2ccnc(Nc3ccc(F)cc3)n2)c1` [GSK1379883], `Cc1ccc(C)c(NC(=O)NCCNc2ccnc(Nc3ccc(F)cc3)n2)c1` [GSK1379878] is higher in “%Inh” value: 31% for the first, 38% for the second.

Going from `CN1c2ccc(-c3ccc(C(=O)NCCO)cc3)cc2-c2[nH]ncc2S1(=O)=O` to `Cn1cc(-c2ccc3c(c2)CCN3C(=O)Cc2cccc(C(F)(F)F)c2)c2c(N)ncnc21` [GSK2606414], the “%Inh” value falls from 29% to 23%.

`CC(C)(C)c1ccc(-n2cnc3c(N)ncnc32)cc1` [SKF-97263] and `CCC(CC)(CC)n1cnc2c(N)ncnc21` [SKF-97620] are the same in “%Inh” value: 0% for the first, 0% for the second.

Going from `CSc1ccc(NC2=C(c3ccccc3Cl)C(=O)NC2=O)cc1` [SB-342411] to `COc1ccc(-c2oc3ncnc(N)c3c2-c2ccc(OC)cc2)cc1` [SB-589132], the “%Inh” value rises from 0% to 52%.

Compared with `O=C(CCO)NCCn1ccc2ncnc(Nc3ccc(Oc4cccc(C(F)(F)F)c4)c(Cl)c3)c21`, `Cc1cc(N2CCC(NS(=O)(=O)c3ccc(F)cc3)CC2)nc(Nc2cccc(C#N)c2)n1.O=C(O)C(F)(F)F` [GSK1653537] is higher in “%Inh” value: 0% for the first, 47% for the second.

Compared with `CSc1nn2c(=O)cc(N3CCOCC3)nc2n1Cc1cccc(Cl)c1Cl` [GSK2347225], `CCc1nc(-c2cccc(N(C)S(=O)(=O)c3ccccc3)c2)c(-c2ccnc(Nc3ccc(N4CCN(C(C)=O)CC4)nc3)n2)s1` [GSK1645895] is lower in “%Inh” value: 100% for the first, 0% for the second.

In the case of `Nc1nc(-c2ccc3c(N)n[nH]c3c2)cc(N2CCC[C@@H](C(=O)Nc3ccccc3)C2)n1.O=C(O)C(F)(F)F.O=C(O)C(F)(F)F` [GSK2288359], the “%Inh” value was 0%.

— paper PMC5540273 (PLoS ONE, 2017)
